Shiga toxin inh: A qHTS for Small Molecule Inhibitors of Shiga Toxin; Vero cells, Shiga toxin protein synthesis inhibition reporter; inhibition, % at 38.7 µM; actives 9.2% (n = 290,000); in the data active = inhibition mostly above about 28%, no sharp cut-off; inactive = mostly below about 43%; note: 0% is about no effect
Pf growth 96h: Primary qHTS for delayed death inhibitors of the malarial parasite plastid, 96 hour incubation. P. falciparum luciferase reporter growth, 96 h. Potency, µM (titrated, usually from 28.7 µM), inactives show at the top dose activity change, negative = inhibition, hits mostly inhibitors. actives 6.9% (n = 320,000). AID 504834, 2011; note: potency is the fitted concentration of half-maximal effect; % is set by controls: 0 for no effect and ±100 for the full control effect
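Compounds incubated with erythrocytes infected by luciferase-expressing P. falciparum (2% hematocrit, 0.05% parasitemia final) for 96 hours, 37 C in 5% CO2. Growth inhibition scored as decreased luciferase luminescence.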
HCMV inh: qHTS Assay for inhibitors of the human cytomegalovirus (HCMV); HFF cells, HCMV-luciferase reporter, 72 h; stronger effect = lower value; activity change, negative = inhibition, % at 57.5 µM; actives 4.5% (n = 410,000); in the data active = activity change below about -60%; inconclusive = no clear call, values can overlap the other calls; inactive = above about -39%; note: % is set by controls: 0 for no effect and ±100 for the full control effect
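Luciferase read-out from HCMV-luciferase-infected HFFs (MOI 1 PFU/cell) 72 h post infection at 37C; compounds added after 16 h cell attachment; activity normalized between buffer-only basal and Salinomycin (10uM) inhibitor controls.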
Cycloheximide cs: Cycloheximide Counterscreen for Small Molecule Inhibitors of Shiga Toxin; actives 12% (n = 300,000); max response, %; cell reporter, cycloheximide protein synthesis inhibition counterscreen; AID 2314, 2010; in the data active = max response mostly above about 13%, no sharp cut-off; inactive = mostly below about 14%; note: read at 38.3 µM for the half of the compounds with a filed dose; 0% is about no effect
HCV inhibitor: qHTS Assay for Inhibitors of Hepatitis C Virus (HCV). Huh7.5.1 HCVcc-Cre infection, luciferase reporter, 44 h. Potency, µM (highest dose often 41.8 µM), without a hit: top-dose activity change, negative = inhibition, most hits filed as inhibitors. actives 3.4% (n = 340,000); note: potency is the fitted concentration of half-maximal effect; % is set by controls: 0 for no effect and ±100 for the full control effect
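HCVcc-Cre virus at an moi near 0.5 was added right after compound to cells cultured 4 h from seeding (1,000 cells/well). Luciferase activity was determined 44 h later, 15 min after substrate addition at RT.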
Pf growth 48h: Primary qHTS for delayed death inhibitors of the malarial parasite plastid, 48 hour incubation. P. falciparum luciferase growth in erythrocytes, 48 h. Potency, µM (series often up to 28.7 µM), for the others: at the top dose activity change, negative = inhibition, actives largely listed as inhibitors. actives 5.9% (n = 310,000); note: potency is the fitted concentration of half-maximal effect; % is set by controls: 0 for no effect and ±100 for the full control effect
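In quantitative HTS format, infected erythrocytes bearing luciferase-reporter parasites were treated for a single generation at 37 C. Luminescence after adding detection reagent served as the growth measure.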
Numbers without * were called inactive; [ ] = another dose, or the depositor's remark. Compounds with a hit are over-represented: about 21% of the library has one in this group of screens. Unless noted, calls come from the whole dose curve; as a rule, active = well fitted inhibition curve with a large enough effect; inconclusive = small, poorly fitted or top-dose-only effect, or another doubt; inactive = no such curve, though single readings can be large or run the other way.

What do the screens show for `CCOC(=O)c1cc(C)n(CC2CCC(C(=O)Nc3ccc(OC)cc3)CC2)c1C` (stereo not given)?
HCMV inh: -34

What do the screens show for `Cc1ccc(C(=O)/C=C/c2ccco2)c(O)c1`?
Shiga toxin inh: 56*; Pf growth 96h: 7%; HCMV inh: 8; Cycloheximide cs: 37*; HCV inhibitor: 18%; Pf growth 48h: 97%

Results for CCOc1cc(CNc2cccc3ccccc23)cc(Br)c1OCC(=O)NC(C)(C)C ?
Shiga toxin inh: -3; Pf growth 96h: 9.3µM*; Cycloheximide cs: 11; HCV inhibitor: inconclusive

What do the screens show for `Clc1ccc(C2=NNC(=NCc3ccc4c(c3)OCO4)SC2)cc1`?
Shiga toxin inh: 27; Pf growth 96h: inconclusive; HCMV inh: inconclusive; Cycloheximide cs: 1; HCV inhibitor: -4%; Pf growth 48h: inconclusive

What do the screens show for `COc1ccc(NC(=O)c2ccco2)cc1NC(=O)c1ccc(OC(C)C)cc1`?
HCMV inh: -5

What do the screens show for `O=C(c1cc(-c2ccccc2Cl)nc2ccccc12)N1CCN(c2ccccn2)CC1`?
HCV inhibitor: -2%

Results for Nn1cc(-c2ccccc2)nc1SCC(=O)Nc1ccc2c(c1)OCO2 ?
Shiga toxin inh: 2; Pf growth 96h: inconclusive; HCMV inh: -100*; Cycloheximide cs: 2; HCV inhibitor: -8%; Pf growth 48h: -1%

Results for O=C(CCc1nnc(-c2ccccc2)o1)c1ccc(Cl)cc1 ?
Shiga toxin inh: 4; Pf growth 96h: 34%; HCMV inh: -18; Cycloheximide cs: 0; HCV inhibitor: 3%; Pf growth 48h: 39%

What do the screens show for `CCS(=O)(=O)c1ncc(Cl)c(C(=O)Nc2c(C(=O)Nc3cccc(C)c3)oc3ccccc23)n1`?
HCMV inh: 19

How did COc1ccc(OC)c(S(=O)(=O)Nc2cc(C)on2)c1 do in these assays?
Shiga toxin inh: -17; Pf growth 96h: 0%; HCMV inh: 62; Cycloheximide cs: -2; HCV inhibitor: 8%; Pf growth 48h: 9%

What do the screens show for `O=S(=O)(N/N=C/c1ccc(Cl)cc1)c1ccc(Cc2ncc(C(F)(F)F)cc2Cl)s1`?
Shiga toxin inh: -6; HCMV inh: inconclusive; Cycloheximide cs: -1; HCV inhibitor: -14%; Pf growth 48h: 14%

What do the screens show for `CNC(=O)c1c(NC(=O)c2ccc(S(=O)(=O)N3CCCC3)cc2)sc2c1CCN(C(C)C)C2`?
Shiga toxin inh: -23; Pf growth 96h: inconclusive; HCMV inh: 18; Cycloheximide cs: 1; Pf growth 48h: 2.6µM*

Results for C[C@@H](C(=O)Nc1nc(-c2ccccn2)cs1)N1C(=O)C2CCCCC2C1=O (stereo not given in full) ?
Shiga toxin inh: -8; Pf growth 96h: 12µM*; HCMV inh: 10; Cycloheximide cs: -2; HCV inhibitor: -10%

How did COC(=O)Cn1cnc2c(cnn2-c2ccc(C)cc2)c1=O do in these assays?
Shiga toxin inh: 69*; Pf growth 96h: 12%; Cycloheximide cs: 48*; HCV inhibitor: 1%; Pf growth 48h: 0%[0.00184 µM]

What do the screens show for `COc1cc2c(cc1Cl)/C(=C\CCN(C)C)c1ccccc1S2`?
Shiga toxin inh: -12; Pf growth 96h: 10µM*; HCMV inh: -32; Cycloheximide cs: -4; HCV inhibitor: inconclusive; Pf growth 48h: 10µM*

How did CCOc1ccc(NC(=O)CSC2=Nc3ccccc3C3=NC(CCC(=O)NCc4ccccc4)C(=O)N23)cc1 (stereo not given) do in these assays?
HCMV inh: 28

What do the screens show for `COc1ccc(O)c(/C=N/N2CCOCC2)c1`?
Shiga toxin inh: 99*; Pf growth 96h: 52%; HCMV inh: -16; Cycloheximide cs: 41*; HCV inhibitor: 17%; Pf growth 48h: 75%

What do the screens show for `COc1ccc(NC(=O)CC2SC(=O)NC2=O)cc1` (stereo not given)?
Shiga toxin inh: -6; Pf growth 96h: -9%; HCMV inh: -67*; Cycloheximide cs: 0; HCV inhibitor: 3%; Pf growth 48h: 8%

How did Cc1nc(C)c(C(=O)O)c(-c2cccs2)c1C(=O)O do in these assays?
Shiga toxin inh: -10; Pf growth 96h: 32%; HCMV inh: 33; Cycloheximide cs: 1; HCV inhibitor: 10%; Pf growth 48h: 6%

Results for CCc1ccc(NC(=O)c2cc(=O)c3ccc(C)c(C)c3o2)cc1 ?
HCMV inh: 6

How did COc1cc(NC(=O)c2c(F)c(F)c(F)c(F)c2F)c(OC)cc1Cl do in these assays?
Shiga toxin inh: -12; HCMV inh: 2; Cycloheximide cs: -1; HCV inhibitor: 11µM*; Pf growth 48h: 4%

How did COc1cc(C2N(Cc3ccccc3)CCN2Cc2ccccc2)ccc1OC(C)=O do in these assays?
Shiga toxin inh: -11; Pf growth 96h: inconclusive; HCMV inh: 35; Cycloheximide cs: 1; HCV inhibitor: 0%; Pf growth 48h: -2%

What do the screens show for `CCc1cc(C(=O)OCC(=O)NCCc2ccccc2)sc1C`?
HCMV inh: -85*

How did CC1Cc2ccccc2N1C(=O)CSc1ncccn1 (stereo not given) do in these assays?
Pf growth 96h: 4%; HCMV inh: 5; HCV inhibitor: 12%; Pf growth 48h: -6%

How did O=[N+]([O-])c1cc(CN2CCN(c3ccccc3)CC2)c(O)c2ncccc12 do in these assays?
Shiga toxin inh: -9; Pf growth 96h: -18%; HCMV inh: -89*; Cycloheximide cs: -1; HCV inhibitor: inconclusive; Pf growth 48h: inconclusive

How did CCn1nc(C)c2c(-c3ccccc3)cc(=O)n(C(C)C(=O)NCCc3ccc(OC)c(OC)c3)c21 (stereo not given) do in these assays?
HCMV inh: -16

Results for S=C(NCCCN1CCOCC1)Nc1ccc(Cl)c(Cl)c1 ?
Shiga toxin inh: -11; Pf growth 96h: 17µM*; HCMV inh: -33; Cycloheximide cs: -3; HCV inhibitor: -18%; Pf growth 48h: -11%

Results for CSc1ccc(COC(=O)c2cc([N+](=O)[O-])ccc2N2CCOCC2)cc1 ?
Pf growth 96h: inconclusive; HCMV inh: -83*; HCV inhibitor: inconclusive; Pf growth 48h: inconclusive

Results for c1ccc(-c2cnnn2-c2ccccc2)cc1 ?
Shiga toxin inh: -3; Pf growth 96h: 0.83µM*; HCMV inh: 14; Cycloheximide cs: -2; HCV inhibitor: -2%; Pf growth 48h: 24%

How did COc1ccc(N(CC(=O)Nc2ccc3c(c2)OCO3)S(=O)(=O)c2ccc(C)cc2)cc1OC do in these assays?
Shiga toxin inh: -6; Pf growth 96h: inconclusive; HCMV inh: -25; Cycloheximide cs: 1; HCV inhibitor: 7%; Pf growth 48h: inconclusive

Results for Cc1cc2nc(-c3ccc(OCc4ccccc4F)cc3)cc(C(F)(F)F)n2n1 ?
HCMV inh: -10

Source: PubChem
